# Measurements reported in PubChem BioAssay AID2252 (Southern Research Specialized Biocontainment Screening …, 2010).
# Hit rate of the full screen: of about 2,300 compounds, about 1,500 (65%) were called active. How the calls were made is not given here. The set was probably picked from earlier hits. These entries were drawn from the full list.
# Assay: PubChem AID 2252;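 further: 100% = mean of untreated cell control wells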
# Details: THP-1 viability, CellTiter-Glo luminescence, 72 h; min viability: minimum viability across concentrations, stronger effect = lower value, concentration not given here; series mostly up to 50 µM; viability: at the top concentration
SMILES,viability,min viability
O=C(c1cccs1)N1CCN(S(=O)(=O)c2ccccc2)CC1,93.3% (inactive),–
COc1ccc(Cl)cc1NC(=O)c1cc(-c2ccccc2)on1,92% (inactive),–
C#CCOCCOCCOCCNc1nc(N2CCN(C(=O)[C@H](CCCCN)n3cc([C@@H](N)CC(C)C)nn3)CC2)nc(N2CCN(C(=O)[C@H](Cc3cc4ccccc4[nH]3)n3cc([C@@H](N)Cc4ccc(O)cc4)nn3)CC2)n1,98.8% (inactive),–
CO[C@@]1(NC(=O)C2SC(=C(C(N)=O)C(=O)O)S2)C(=O)N2C(C(=O)O)=C(CSc3nnnn3C)CS[C@@H]21 (stereo partly specified),84.2% (inactive),–
CC1=NOC(=O)/C1=C/c1ccc(O)cc1,94.8% (inactive),–
Fc1ccccc1CCNCc1ccccc1,84.2% (inactive),–
CCn1cc(C(=O)O)c(=O)c2cc(F)c(N3CCN(C(=O)Nc4ccccc4)CC3)cc21,82.1% (inactive),–
COc1ccc(Cl)cc1S(=O)(=O)N1CCN(C(=O)c2ccco2)CC1,94% (inactive),–
C#CCOCCOCCOCCNc1nc(N2CCN(C(=O)[C@H](Cc3ccc(O)cc3)n3cc([C@@H](N)CC(C)C)nn3)CC2)nc(N2CCN(C(=O)[C@H](Cc3ccc(O)cc3)n3cc([C@@H](N)CC(C)C)nn3)CC2)n1,102% (inactive),–
O=C(O)c1ccc(CSc2nnnn2C2CCCCC2)cc1,99.2% (inactive),–
COC(=O)c1ccc(NC(=O)c2ccccc2N(C)S(=O)(=O)c2ccccc2)cc1,80.3% (inactive),–
CCOC(=O)c1sc(N)c(C(=O)OC)c1C,83.4% (inactive),–
COc1cc(OC)nc(NC(=O)C(C)C)n1,93.5% (inactive),–
C[C@]1(OC(=O)/C=C/c2ccccc2)C[C@@H](O)[C@]2(O)C=CO[C@@H](O[C@@H]3O[C@H](CO)[C@@H](O)[C@H](O)[C@H]3O)[C@@H]21,87.5% (inactive),–
O=[N+]([O-])c1ccc(CN2CCSCC2)cc1,98.1% (inactive),–
NC(=O)c1cc(S(=O)(=O)Nc2cccc(F)c2)co1,99.6% (inactive),–
O=C(N/N=C/c1ccc(F)c(F)c1)c1cc2c(s1)-c1ccccc1CC2,97.7% (inactive),–
O=C(COc1ccc(Cl)cc1)N1CCN(C2CCCC2)CC1,110% (inactive),92.7%
O=C(/C=C/c1ccccc1)OCc1cnc(Cl)s1,98.5% (inactive),–
CCOC(=O)c1cccc(NC(=O)C2CCC(CNc3c(N4CCOCC4)c(=O)c3=O)CC2)c1 (stereo unspecified),91.6% (inactive),–
Cc1cc(C(=O)Nc2cccnc2)on1,101% (inactive),–
O=c1c2ccccc2[nH]c2ccccc12,86.8% (inactive),–
CCN1CCN(C(=O)c2cc3ccc(OC)cc3[nH]2)CC1,97.6% (inactive),–

SMILES,viability,min viability
CC(C)(C)NC(=O)/C=C/c1ccc(C(F)(F)F)cc1,92.3% (inactive),–
COc1cccc(CNc2nn[nH]n2)c1OC,106% (inactive),–
Nc1ccc(S(=O)(=O)Nc2ccc(Cl)nn2)cc1,98.9% (inactive),–
O=C(NC1(C(F)(F)F)C(=O)Nc2c1c(=O)[nH]c(=O)n2-c1ccccc1)c1ccncc1 (stereo unspecified),88.6% (inactive),–
CC(C)C(NS(=O)(=O)c1cccc2nsnc12)C(=O)N1CCn2c1nc1ccccc12 (stereo unspecified),94.3% (inactive),–
O=S(=O)(Nc1cccc(-c2cn3c(n2)SCC3)c1)c1ccc(F)cc1F,89.8% (inactive),–
CCOc1ccc(N2CC(C(=O)OCC(=O)NCc3ccccc3)CC2=O)cc1 (stereo unspecified),103% [at 25 µM] (inactive),–
O=C(NC(=S)Nc1c(F)cc(F)cc1Br)c1ccc2c(c1)OCCO2,94% (inactive),–
CCOC(=O)/C=C1/N(C)c2ccccc2C1(C)C,97.1% (inactive),–
CCCCOc1ccc(CN2CCC(O)CC2)cc1,95.6% (inactive),–
CCO[C@H]1OC(C(=O)O)=C[C@@H](c2ccccc2)[C@@H]1CCCO,93.8% (inactive),–
CCc1nc(SCC(=O)NCCc2ccccc2)c2c(=O)n(C)c(=O)n(C)c2n1,105% (inactive),–
C/C(=C\C(=O)OCCCCCCCCC(=O)O)C[C@@H]1OC[C@H](C[C@@H]2O[C@H]2[C@@H](C)[C@H](C)O)[C@@H](O)[C@H]1O,96.7% (inactive),–
Cc1cc(C)n2nc(S(=O)(=O)Nc3c(Cl)cccc3Cl)nc2n1,104% (inactive),–
COc1cccc(OC)c1C(=O)Nc1ccc(N2CCN(S(C)(=O)=O)CC2)cc1,84.6% (inactive),–
O=C(c1ccccc1F)N1C(=O)c2cccc3cccc1c23,91.2% (inactive),–
CCc1cccc2c(C=C(C#N)C#N)cn(CC(=O)N3CCCCCC3)c12,103% (inactive),–
COc1ccc(-c2cc(C(=O)Nc3ccc(S(=O)(=O)Nc4onc(C)c4C)cc3)c3ccccc3n2)cc1OC,96% (inactive),–
O=C1C(O)=C(O)C(=O)c2ccccc21,81.8% (inactive),–
Cc1cccc2cc(C(c3nnnn3Cc3ccccc3)N3CCN(C)CC3)c(=O)[nH]c12 (stereo unspecified),102% (inactive),–
O=C(C[n+]1cc(-c2ccc(Cl)cc2)n2c1CCC2)Nc1nc(-c2ccccc2)cs1,109% (inactive),–
C#CCOCCOCCOCCNc1nc(N2CCN(C(=O)[C@H](CCCCN)n3cc([C@@H](N)CO)nn3)CC2)nc(N2CCN(C(=O)[C@H](Cc3cc4ccccc4[nH]3)n3cc([C@@H](N)Cc4ccc(O)cc4)nn3)CC2)n1,91.4% (inactive),–
COc1ccc(-n2nnc3c(SCC(=O)N4CCCc5ccccc54)ncnc32)cc1,99.5% (inactive),–

SMILES,viability,min viability
CC(C)(C)SCCNC(=O)c1ccccc1,97.1% (inactive),–
Cc1cc(C)c2c(=O)[nH]c(SCC(=O)N3CCCCC3)nc2n1,87.6% (inactive),–
CN(CC(=O)NCc1ccncc1)S(=O)(=O)c1ccccc1,95.6% (inactive),–
O=C(Nc1ccc2c(c1)OCCO2)C(=S)NCc1ccccc1,81.3% (inactive),–
CCN(CC)CCn1nc(C)nc1-c1ccccc1O,95.7% (inactive),–
CCN(CC(=O)Nc1ccc(C(=O)OC)cc1)C1CCCCC1,97.9% [at 25 µM] (inactive),–
CC(=O)NS(=O)(=O)c1ccc(Nc2ccc([N+](=O)[O-])c3nonc23)cc1,93.8% (inactive),–
O=C(NC(CO)Cc1ccc([N+](=O)[O-])cc1)C(Cl)Cl (stereo unspecified),94% (inactive),–
C#CCOCCOCCOCCNc1nc(N2CCN(C(=O)[C@H](Cc3cc4ccccc4[nH]3)n3cc([C@@H](N)CC(C)C)nn3)CC2)nc(N2CCN(C(=O)[C@H](Cc3cc4ccccc4[nH]3)n3cc([C@@H](N)CC(C)C)nn3)CC2)n1,91.9% (inactive),–
COCCN1C(=O)C(=O)/C(=C(/O)c2cccc(OC)c2)C1c1ccncc1 (stereo unspecified),117% (inactive),–
Cc1cccc(NC(=O)CSc2nc3c([nH]c4ccccc43)c(=O)n2C)c1,87.8% (inactive),–
O=C(COc1ccc(Cl)cc1)Nc1cccc(-c2ccc3nncn3n2)c1,82.9% (inactive),–
CO[C@H]1/C=C/O[C@@]2(C)Oc3c(C)c(O)c4c(O)c(c(C=NN5CCN(C)CC5)c(O)c4c3C2=O)NC(=O)/C(C)=C\C=C\[C@H](C)[C@H](O)[C@@H](C)[C@@H](O)[C@@H](C)[C@H](OC(C)=O)[C@@H]1C,81.3% (inactive),–
CCOC(=O)c1ccc(NC(=O)c2cc3c(s2)CCC3)cc1,89% (inactive),–
CCC1(CC)C(=O)NC(=O)NC1=Nc1cccc(OC)c1,105% (inactive),–
CCOc1ccc2nnnn2n1,96.2% (inactive),–
CCCCC(=O)Nc1ccc(F)c(Cl)c1,90.9% (inactive),–
Clc1ccc(Cn2cc(Br)cn2)cc1Cl,85.3% (inactive),–
CCOC(=O)CSc1nc(-c2ccccc2)nc2ccccc12,103% (inactive),–
COc1ccccc1NC(=O)Cn1c(=O)n(CCc2c[nH]c3ccccc23)c(=O)c2cccnc21,92% (inactive),–
c1ccc(N2CCN(c3nc4ccccc4[nH]3)CC2)nc1,88.5% (inactive),–
C=CCOc1ccc(-c2n[nH]c(=S)o2)cc1,99.7% (inactive),–
C=CC1=C(C(=O)O)N2C(=O)[C@@H](NC(=O)/C(=N\O)c3csc(N)n3)[C@H]2SC1 (stereo in doubt),92.6% (inactive),–

SMILES,viability,min viability
COc1ccc(/C=N/NC(=O)c2cccnc2)cc1,91.8% (inactive),–
Cc1ccc2cc(-c3noc(C4CCCO4)n3)c(=O)[nH]c2c1 (stereo unspecified),93.5% (inactive),–
CCOc1ccc(NC(N)=O)cc1,103% (inactive),–
Clc1ccc(OCc2nn3c(C4CCCCC4)nnc3s2)c(Cl)c1,86.5% [at 25 µM] (inactive),–
COc1ccccc1CNC(=O)COC(=O)CCC(=O)c1cccs1,102% (inactive),–
O=c1c2ccccc2ncn1Cc1ccc(Cl)cc1,81.6% (inactive),–
COc1nc(N(C#N)CC(N)=O)nc(N2CCCC2)n1,89.8% (inactive),–
Cc1ccc(-c2c(C)n([O-])c3c([n+]2=O)CCCC3)o1,116% (inactive),–
O=S(=O)(c1ccccc1)c1nc(-c2cccs2)oc1NCC1CCCO1 (stereo unspecified),81.2% (inactive),–
C#CCOCCOCCOCCNc1nc(N2CCN(C(=O)C(Cc3cc4ccccc4[nH]3)n3cc(C(N)C(C)CC)nn3)CC2)nc(N2CCN(C(=O)C(Cc3cc4ccccc4[nH]3)n3cc(C(N)C(C)CC)nn3)CC2)n1 (stereo unspecified),92.1% (inactive),–
CC[C@H]1OC(=O)[C@H](C)[C@@H](O[C@H]2C[C@@](C)(OC)[C@@H](O)[C@H](C)O2)[C@H](C)[C@@H](O[C@@H]2O[C@H](C)C[C@H](N(C)C)[C@H]2O)[C@](C)(OC)C[C@@H](C)C(=O)[C@H](C)[C@@H](O)[C@]1(C)O,90.7% [at 25 µM] (inactive),–
CCOC(=O)Cc1[nH]nc2c1C(c1ccoc1)C(C#N)=C(N)O2 (stereo unspecified),89.2% (inactive),–
O/N=C/c1ccc(OCc2ccccc2)c(Cl)c1,96.7% [at 25 µM] (inactive),–
C#CCOCCOCCOCCNc1nc(N2CCN(C(=O)[C@H](Cc3ccc(O)cc3)n3cc([C@@H](N)CC(C)C)nn3)CC2)nc(N2CCN(C(=O)[C@H](Cc3cc4ccccc4[nH]3)n3cc([C@@H](N)CC(C)C)nn3)CC2)n1,97.2% (inactive),–
Cc1ncc([N+](=O)[O-])n1CC(=O)NC1CCCC1,101% (inactive),–
Cc1ccc(N(C(=O)c2sc(C)nc2C)C(C(=O)NCc2ccco2)c2ccccc2)cc1 (stereo unspecified),82.3% (inactive),–
CCOC(=O)c1ccc(CNCc2ccc(Br)cc2)cc1,83.4% (inactive),–
Cc1cc(C)cc(NC(=O)C(Sc2nnc(C)c(=O)[nH]2)c2ccccc2)c1 (stereo unspecified),101% (inactive),–
Nc1ccc(S(=O)(=O)Nc2nccs2)cc1,92.6% (inactive),–
CC(C)c1cc(C(=O)Nc2ccc3c(c2)OCO3)no1,82.2% (inactive),–
CC1Cc2ccccc2N1C(=O)CN1C(=O)C(=O)N(Cc2ccccc2)C1=O (stereo unspecified),108% (inactive),–
